# Test results published in the supplement of paper PMC6992640.
# Tested on: WHIM30 (cells of a triple-negative basal-like breast cancer xenograft)
# Assay: cell viability of combination (% of vehicle); higher = less cytotoxic
# Settings: 1 µM; 72 h; partner dose: 10 nM
# Procedure: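 PDX cells were treated for 72 h with each drug at 1 µM plus carfilzomib (10 nM; 100 nM for WHIM2). Luciferase viability is expressed as percent of vehicle.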
row,SMILES,cell viability of combination
1,Cc1cccc(CN2CCN(C(c3ccccc3)c3ccc(Cl)cc3)CC2)c1.Cl.Cl (stereo not given) [Meclizine 2HCl] + CC(C)C[C@H](NC(=O)[C@H](CCc1ccccc1)NC(=O)CN1CCOCC1)C(=O)N[C@@H](Cc1ccccc1)C(=O)N[C@@H](CC(C)C)C(=O)[C@@]1(C)CO1 [Carfilzomib],11.7
2,CSc1ccc2c(c1)N(CCC1CCCCN1C)c1ccccc1S2.Cl (stereo not given) [Thioridazine HCl] + CC(C)C[C@H](NC(=O)[C@H](CCc1ccccc1)NC(=O)CN1CCOCC1)C(=O)N[C@@H](Cc1ccccc1)C(=O)N[C@@H](CC(C)C)C(=O)[C@@]1(C)CO1 [Carfilzomib],17.7
3,CC1=CC(=O)c2ccccc2C1=O [Menadione] + CC(C)C[C@H](NC(=O)[C@H](CCc1ccccc1)NC(=O)CN1CCOCC1)C(=O)N[C@@H](Cc1ccccc1)C(=O)N[C@@H](CC(C)C)C(=O)[C@@]1(C)CO1 [Carfilzomib],21.4
4,CCCCc1oc2ccc(NS(C)(=O)=O)cc2c1C(=O)c1ccc(OCCCN(CCCC)CCCC)cc1.Cl [Dronedarone HCl] + CC(C)C[C@H](NC(=O)[C@H](CCc1ccccc1)NC(=O)CN1CCOCC1)C(=O)N[C@@H](Cc1ccccc1)C(=O)N[C@@H](CC(C)C)C(=O)[C@@]1(C)CO1 [Carfilzomib],12.7
5,O=C(NC1CCN(CCCCC2(C(=O)NCC(F)(F)F)c3ccccc3-c3ccccc32)CC1)c1ccccc1-c1ccc(C(F)(F)F)cc1 [Lomitapide] + CC(C)C[C@H](NC(=O)[C@H](CCc1ccccc1)NC(=O)CN1CCOCC1)C(=O)N[C@@H](Cc1ccccc1)C(=O)N[C@@H](CC(C)C)C(=O)[C@@]1(C)CO1 [Carfilzomib],9.93
6,CN1CCN(CCCN2c3ccccc3Sc3ccc(C(F)(F)F)cc32)CC1.Cl.Cl [Trifluoperazine 2HCl] + CC(C)C[C@H](NC(=O)[C@H](CCc1ccccc1)NC(=O)CN1CCOCC1)C(=O)N[C@@H](Cc1ccccc1)C(=O)N[C@@H](CC(C)C)C(=O)[C@@]1(C)CO1 [Carfilzomib],16.7
7,CCCSc1nc(NC2CC2c2ccc(F)c(F)c2)c2nnn(C3CC(OCCO)C(O)C3O)c2n1 (stereo not given) [Ticagrelor] + CC(C)C[C@H](NC(=O)[C@H](CCc1ccccc1)NC(=O)CN1CCOCC1)C(=O)N[C@@H](Cc1ccccc1)C(=O)N[C@@H](CC(C)C)C(=O)[C@@]1(C)CO1 [Carfilzomib],14.4
8,COc1cc(Nc2c(C#N)cnc3cc(OCCCN4CCN(C)CC4)c(OC)cc23)c(Cl)cc1Cl [Bosutinib (SKI-606)] + CC(C)C[C@H](NC(=O)[C@H](CCc1ccccc1)NC(=O)CN1CCOCC1)C(=O)N[C@@H](Cc1ccccc1)C(=O)N[C@@H](CC(C)C)C(=O)[C@@]1(C)CO1 [Carfilzomib],20.9
9,Cc1c(C(=O)NN2CCCCC2)nn(-c2ccc(Cl)cc2Cl)c1-c1ccc(Cl)cc1 [Rimonabant] + CC(C)C[C@H](NC(=O)[C@H](CCc1ccccc1)NC(=O)CN1CCOCC1)C(=O)N[C@@H](Cc1ccccc1)C(=O)N[C@@H](CC(C)C)C(=O)[C@@]1(C)CO1 [Carfilzomib],16.3
10,CO[C@H]1/C=C/O[C@@]2(C)Oc3c(C)c(O)c4c(O)c(c(/C=N/N5CCN(C6CCCC6)CC5)c(O)c4c3C2=O)NC(=O)/C(C)=C\C=C\[C@H](C)[C@H](O)[C@@H](C)[C@@H](O)[C@@H](C)[C@H](OC(C)=O)[C@@H]1C [Rifapentine] + CC(C)C[C@H](NC(=O)[C@H](CCc1ccccc1)NC(=O)CN1CCOCC1)C(=O)N[C@@H](Cc1ccccc1)C(=O)N[C@@H](CC(C)C)C(=O)[C@@]1(C)CO1 [Carfilzomib],21.9
11,CCN1CCN(Cc2ccc(Nc3ncc(F)c(-c4cc(F)c5nc(C)n(C(C)C)c5c4)n3)nc2)CC1.CS(=O)(=O)O + CC(C)C[C@H](NC(=O)[C@H](CCc1ccccc1)NC(=O)CN1CCOCC1)C(=O)N[C@@H](Cc1ccccc1)C(=O)N[C@@H](CC(C)C)C(=O)[C@@]1(C)CO1 [Carfilzomib],23.6
12,CO[C@@]12[C@H](COC(N)=O)C3=C(C(=O)C(C)=C(N)C3=O)N1C[C@@H]1N[C@@H]12 [Mitomycin C] + CC(C)C[C@H](NC(=O)[C@H](CCc1ccccc1)NC(=O)CN1CCOCC1)C(=O)N[C@@H](Cc1ccccc1)C(=O)N[C@@H](CC(C)C)C(=O)[C@@]1(C)CO1 [Carfilzomib],23.5
13,CCCCc1oc2ccc(NS(C)(=O)=O)cc2c1C(=O)c1ccc(OCCCN(CCCC)CCCC)cc1 [Dronedarone] + CC(C)C[C@H](NC(=O)[C@H](CCc1ccccc1)NC(=O)CN1CCOCC1)C(=O)N[C@@H](Cc1ccccc1)C(=O)N[C@@H](CC(C)C)C(=O)[C@@]1(C)CO1 [Carfilzomib],19
14,CN(C)c1ccc(O)c2c1CC1CC3C(N(C)C)C(=O)C(C(N)=O)=C(O)C3(O)C(=O)C1=C2O.Cl (stereo not given) [Minocycline HCl] + CC(C)C[C@H](NC(=O)[C@H](CCc1ccccc1)NC(=O)CN1CCOCC1)C(=O)N[C@@H](Cc1ccccc1)C(=O)N[C@@H](CC(C)C)C(=O)[C@@]1(C)CO1 [Carfilzomib],26.4
15,C=C1C(=CC=C2CCCC3(C)C2CCC3C(C)CCCC(C)C)CC(O)CC1O (stereo not given) [Alfacalcidol] + CC(C)C[C@H](NC(=O)[C@H](CCc1ccccc1)NC(=O)CN1CCOCC1)C(=O)N[C@@H](Cc1ccccc1)C(=O)N[C@@H](CC(C)C)C(=O)[C@@]1(C)CO1 [Carfilzomib],16.6
16,Nc1ccn(C2OC(CO)C(O)C2O)c(=O)n1 (stereo not given) [Cytarabine] + CC(C)C[C@H](NC(=O)[C@H](CCc1ccccc1)NC(=O)CN1CCOCC1)C(=O)N[C@@H](Cc1ccccc1)C(=O)N[C@@H](CC(C)C)C(=O)[C@@]1(C)CO1 [Carfilzomib],19.3
17,CCOC(=O)C1=C(COCCN)NC(C)=C(C(=O)OC)C1c1ccccc1Cl.O=S(=O)(O)c1ccccc1 (stereo not given) [Amlodipine Besylate] + CC(C)C[C@H](NC(=O)[C@H](CCc1ccccc1)NC(=O)CN1CCOCC1)C(=O)N[C@@H](Cc1ccccc1)C(=O)N[C@@H](CC(C)C)C(=O)[C@@]1(C)CO1 [Carfilzomib],16.5
18,CNCCC(Oc1ccc(C(F)(F)F)cc1)c1ccccc1.Cl (stereo not given) [Fluoxetine HCl] + CC(C)C[C@H](NC(=O)[C@H](CCc1ccccc1)NC(=O)CN1CCOCC1)C(=O)N[C@@H](Cc1ccccc1)C(=O)N[C@@H](CC(C)C)C(=O)[C@@]1(C)CO1 [Carfilzomib],16.3
19,CC(C)c1nc(CN(C)C(=O)NC(C(=O)NC(Cc2ccccc2)CC(O)C(Cc2ccccc2)NC(=O)OCc2cncs2)C(C)C)cs1 (stereo not given) [Ritonavir] + CC(C)C[C@H](NC(=O)[C@H](CCc1ccccc1)NC(=O)CN1CCOCC1)C(=O)N[C@@H](Cc1ccccc1)C(=O)N[C@@H](CC(C)C)C(=O)[C@@]1(C)CO1 [Carfilzomib],27.3
20,Cc1cc(-n2c(=O)[nH]c(=O)n(C)c2=O)ccc1Oc1ccc(SC(F)(F)F)cc1 [Toltrazuril] + CC(C)C[C@H](NC(=O)[C@H](CCc1ccccc1)NC(=O)CN1CCOCC1)C(=O)N[C@@H](Cc1ccccc1)C(=O)N[C@@H](CC(C)C)C(=O)[C@@]1(C)CO1 [Carfilzomib],19.3
